Screening data deposited in PubChem BioAssay by National Center for Advancing Translational Sciences (NCATS).
HT1080 IDH1KD tx: HT-1080 IDH1 knockdown cell toxicity (counter line). HT-1080 IDH1 knockdown viability, ATP luminescence, 48 h. AID 686971. 2% of 360,000 active. Potency, µM (series often up to 46.1 µM), for the others: at the highest dose activity, negative = toxicity, hits mostly cytotoxic;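 note: 0% = DMSO wells and -100% = cell-free medium wells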
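Assay cells: HT-1080 with IDH1 knockdown, 750 per well, RPMI/5% FBS. Exposure: 48 h at 37 °C following 2 h pre-incubation. Read: CellTiter-Glo luminescence; fitted concentration-response, curve class assigned.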
HepG2 tox-1: counter-screen for TGF-b inhibitors: cytotoxicity in HepG2 cells; 0.76% of 410,000 active; HepG2 CAGA-GFP viability, ATP luminescence, 18 h; Potency, µM (series often up to 46.1 µM), for the others: top-dose activity change, negative = cytotoxicity, most hits filed as cytotoxic
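HepG2 CAGA-GFP cells (1000/well, DMEM with 1% FBS) received compound, then TGF-beta at 500 pg/mL final, and were incubated 18 hours at 37 degrees C. Viability was read by CellTiter-Glo luminescence. Media-only wells were set as complete cell-killing and DMSO as no toxicity.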
ATXN viability: cell viability loss in ATXN counter-screen; S2 cells (HEK-293 line with an ATXN2-luciferase reporter) viability, CellTiter-Fluor protease fluorescence, 24 h; Potency, µM (series often up to 56.7 µM), hits mostly cytotoxic; 0.49% of 400,000 active; note: nearly all actives have a fitted effect of over 40% in size
ATXN2 expr inh: inhibitors of ATXN2 expression | HEK-293 ATXN2-luciferase reporter, luminescence, 24 h | Potency, µM (top dose mostly 57 µM), without a hit: at the highest dose activity change, negative = inhibition, hits mostly inhibitors | 0.72% of 360,000 active | AID 1745845; note: % is set by controls: 0 for no effect and ±100 for the full control effect; nearly all actives have a fitted effect of over 55% in size
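qHTS (up to 57 uM final) was run with 24 h compound exposure of reporter cells at 37 °C. Each well was multiplexed: SteadyGlo luminescence measured ATXN2-luciferase expression after a fluorogenic Gly-Phe-AFC viability readout (25 uM final).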
HT1080NT lethal: kills 2HG-producing HT-1080-NT fibrosarcoma cells | HT-1080-NT fibrosarcoma viability, CellTiter-Glo ATP luminescence, 48 h | Potency, µM (titrated, usually from 46.1 µM), for inactives: at the top dose activity, negative = less viability, usual class: cytotoxic | 1.6% of 360,000 active;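 note: NT is the 2HG producing partner of a matched IDH1 knockdown line; 0% = DMSO-treated cells and -100% = media-only wells without cells; nearly all actives have a fitted effect of over 55% in size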
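HT-1080-NT; 750 cells/well; 5% FBS RPMI; 48 h compound, 37 degrees C; CellTiter-Glo luminescence; curve fitting and curve-class assignment.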
TGFb SMAD3 inh: TGF-b pathway inhibition; HepG2 CAGA-GFP TGF-b/SMAD3 reporter, GFP fluorescence, 18 h; TGF-beta stimulated, 500 pg/mL final; Potency, µM (highest dose often 46.1 µM), for the others: at the highest dose activity, negative = inhibition, actives largely listed as inhibitors; 1.2% of 410,000 active; AID 588855; note: % is set by controls: 0 for no effect and ±100 for the full control effect; nearly all actives have a fitted effect of over 65% in size
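HEPG2 CAGA-GFP, 1000 cells/well; 2 h settle, 37 C; cpd via pin tool; TGF-b 500 pg/mL final; 18 h, 37 C; GFP imaging ex488/em500-530; %Activity normalised to -TGF-b and +DMSO controls; CRC fit, curve class.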
TGFb CAGA inh: confirmation of TGF-b signaling inhibitors in HepG2 reporter cells; shares compounds with TGFb SMAD3 inh; HepG2 CAGA-GFP TGF-b reporter, GFP fluorescence, 18 h; cells stimulated with TGF-beta, 500 pg/mL; Potency, µM (titrated, usually from 46.1 µM), inactives show top-dose activity, negative = inhibition, most hits filed as inhibitors; 63% of 1,600 active; AID 720534; note: % is set by controls: 0 for no effect and ±100 for the full control effect; nearly all actives have a fitted effect of over 65% in size
HepG2 tox-2: counter-screen for TGF-b inhibitors: cytotoxicity in HepG2 cells; shares compounds with TGFb SMAD3 inh; 27% of 1,600 active; Potency, µM (top dose mostly 46.1 µM), without a hit: top-dose activity, negative = cytotoxicity, most hits filed as inhibitors; HepG2 CAGA-GFP viability, ATP luminescence, 18 h; cells stimulated with TGF-beta, 500 pg/mL; AID 720535; note: % is set by controls: 0 for no effect and ±100 for the full control effect; nearly all actives have a fitted effect of over 70% in size
CCL64 TGFb inh: TGF-b inhibition, CCL64 orthogonal assay | shares compounds with TGFb SMAD3 inh | CCL64 CAGA-GFP reporter, TGF-b stimulated, GFP fluorescence, 18 h | Potency, µM (titrated, usually from 46.1 µM), for the others: top-dose activity, negative = inhibition, actives largely listed as inhibitors | 41% of 1,600 active | AID 720536; note: nearly all actives have a fitted effect of over 65% in size
COP TGFb inh: TGF-b inhibition validated with COP promoter; shares compounds with TGFb SMAD3 inh; HepG2 COP-GFP TGF-b reporter, GFP fluorescence, 18 h; cells stimulated by added recombinant TGF-beta; Potency, µM (highest dose often 46.1 µM), for inactives: at the top dose activity, negative = inhibition, hits mostly inhibitors; 3% of 1,600 active; note: nearly all actives have a fitted effect of over 70% in size
Starred values were filed as active, the others as inactive; i = inactive; u = inconclusive; x = no result given; ! = repeats disagree. Only some compounds are listed: those with a hit (about 3.8% of all), similar ones and a draw of the others. Calls come from the whole dose curve; as a rule, active = well fitted curve in the direction sought with a large enough effect; inconclusive = small, poorly fitted or top-dose-only effect, or another doubt; inactive = no such curve, though single readings can be large; an effect the other way counts as inactive or inconclusive. Potency is the fitted concentration of half-maximal effect.

SMILES	HT1080 IDH1KD tx	HepG2 tox-1	ATXN viability	ATXN2 expr inh	HT1080NT lethal	TGFb SMAD3 inh	TGFb CAGA inh	HepG2 tox-2	CCL64 TGFb inh	COP TGFb inh
COc1ccc(CN2CCC3(CC2)c2ccccc2[C@@H](NC(=O)c2ccsc2)[C@@H]3OC)cc1O	x	x	i	x	x	x	x	x	x	x
CN=C1N[C@H](c2ccccc2)N(c2ccccc2)S1	x	-1.5%	x	x	x	-1.6%	x	x	x	x
O=C(Nc1ccccn1)c1ccc([N+](=O)[O-])o1	u	-102.1%	i	x	u	10µM*	16.4µM*	u	u	21.7%
CC(C)(C)NC(=S)N/N=C/c1c(Cl)cccc1Cl	0.3%	-25.1%	i	x	-2.9%	-21.1%	x	x	x	x
CCOC(=O)c1coc(C(=O)OCC)c1C(=O)OCC	13.4%	7.5%	i	3.6%	2.1%	23.1%	x	x	x	x
Cc1ccc(C(NC(=O)C2CCCCC2)c2c(O)ccc3ccccc23)cc1 (stereo not given)	u	1.4%	u	-8.0%	-23.3%	4.47µM*	7.31µM*	u	23.1µM*	34.7%
CC(=O)Nc1ccc(-c2ccnc3c2CC(C(=O)Nc2ccc(Cl)c(C(F)(F)F)c2)O3)cc1 (stereo not given)	u	-20.1%	u	u	u	14.1µM*	8.2µM*	u	23.1µM*	59.0%
Cc1ccccc1C(=O)/C=C1/c2ccccc2CC(C)(C)N1C	u	-35.0%	i	-18.0%	u	5.3%	x	x	x	x
COc1ccc(/C=C2/CCC(CN3CCOCC3)C2=O)cc1 (stereo not given)	6.51µM*	11.2µM*	u	6.7µM*	u	5.01µM*	4.61µM*	3.66µM*	4.61µM*	16.4µM*
O=C1N[C@@H](c2ccccc2)COC(=O)[C@@H](Cc2ccc(F)cc2)CC/C=C/C[C@@H]1CC(=O)N(CCO)Cc1ccccc1	u	-0.5%	17.8µM*	u	u	u	14.6µM*	-21.0%	u	24.9%
CCCC(=O)NC(c1ccc(Cl)cc1)c1ccc2cccnc2c1O (stereo not given)	u	-20.2%	u	7.08µM*	u	u	u	u	5.17µM*	27.9%
COC1=C(OC)C(=O)C(CC=C(C)CCC=C(C)CCC=C(C)CCC=C(C)CCC=C(C)CCC=C(C)CCC=C(C)CCC=C(C)CCC=C(C)CCC=C(C)C)=C(C)C1=O	x	x	i	6.4%	x	x	x	x	x	x
CC1CC(C)C(=O)C(C(CC2CC(=O)NC(=O)C2)OC(=O)CC(=O)c2ccccc2)C1 (stereo not given)	u	-8.8%	u	3.55µM*	u	2.24µM*	0.411µM*	u	2.59µM*	23.9%
Cc1ccc(C2(c3ccc(C)cc3)CC2C(=O)Nc2ccc([N+](=O)[O-])cc2O)cc1 (stereo not given)	16.4µM*	11.2µM*	x	15.8µM*	20.6µM*	3.98µM*	5.8µM*	8.2µM*	7.31µM*	u
COc1cc2c(cc1OC)C(C)N(C(=O)c1cc3c(C)cc(C)cc3[nH]1)CC2 (stereo not given)	6.51µM*	-28.7%	u	u	u	11.2µM*	16.4µM*	14.6µM*	u	50.6%
COc1cc2c(cc1OC)C(COc1ccccc1OC)N(C(=O)COc1ccc(Cl)cc1)CC2 (stereo not given)	x	-33.7%	i	-25.1%	x	2.9%	x	x	x	x
Cc1ccc(NC(=O)c2ccc([N+](=O)[O-])s2)cc1S(=O)(=O)N1CCOCC1	20.6µM*	-158.0%	i	u	u	7.08µM*	6.51µM*	u	u	25.8%
COc1ccc(C)cc1NC(=O)c1ccccc1NS(=O)(=O)c1ccc(Cl)s1	16.4µM*	-52.9%	i	x	u	5.01µM*	11.6µM*	u	6.51µM*	45.2%
O=[N+]([O-])c1ccc(/C=N\O)o1	x	x	i	2.5%	x	x	x	x	x	x
Cc1ccc(Cn2nnc3c(=O)[nH]c(C4CCN(S(=O)(=O)c5cc(C)ccc5C)CC4)nc32)cc1	u	-23.9%	i	-2.9%	u	15.8µM*	20.6µM*	-19.1%	u	36.0%
O=C(Cc1cccc(NC(=O)C2CCCN(C(=O)C3CCCCC3)C2)c1)Nc1cccc(C(=O)N2CCCC2)c1 (stereo not given)	2.2%	-15.8%	i	-12.6%	0.0%	u	u	-7.8%	-23.6%	-4.8%
CCOC(=O)c1cc(-c2ccccc2)n(CCC(=O)NCCc2ccccc2)c1C	x	-19.4%	x	x	x	0.0%	x	x	x	x
O=C(Nc1nc2ccc(F)cc2s1)c1ccc([N+](=O)[O-])o1	-26.8%	-62.0%	u	x	u	5.62µM*	4.61µM*	9.2µM*	u	2.8%
CCSc1nsc(NC(=O)Nc2cccc(F)c2)n1	6.51µM*	-41.0%	u	u	11.6µM*	7.08µM*	7.31µM*	6.51µM*	u	103.8%
Cc1ccc(C)c(N2CCN(C(=O)c3ccc4[nH]c(C)c(C)c4c3)CC2)c1	x	-84.2%	x	x	x	-23.6%	x	x	x	x
COc1ccccc1-c1cn[nH]c1-c1ccc(OCc2ccc(F)cc2)cc1O	u	-34.8%	i	-14.5%	u	u	x	x	x	x
O=C(Nc1cccnc1)c1ccc([N+](=O)[O-])s1	u	11.2µM*	i	u	u	10µM*	14.6µM*	23.1µM*	u	u
